# Results published in PubChem BioAssay (NCI).
# This is part of a sample that, as a whole, favours compounds with a hit. Of some 83,000 tested, about 20% had one in any assay.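 Percent growth is the endpoint: 0 to 100 indicates growth inhibition (40 means 60% inhibition), 0 means no net growth, and negative values indicate cell death.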 Unmarked numbers belong to inactive results. The source made the active and inactive calls. Rule for the calls: active = growth percent below 10; inactive = the rest.
# Key:
# Test in all cases: NCI-60 one-dose screen, 48 h (100 = growth as untreated, 0 = no growth, -100 = all killed)
# Settings in all cases: 10 µM unless noted
# [1] = system: RPMI-8226 leukemia
# [2] = system: OVCAR-8 ovarian
# [3] = system: OVCAR-5 ovarian
# [4] = system: OVCAR-4 ovarian
# [5] = system: SK-OV-3 ovarian
# [6] = system: IGROV1 ovarian
# [7] = system: OVCAR-3 ovarian
# [8] = system: HS 578T breast
# [9] = system: NCI/ADR-RES ovarian
# [10] = system: T-47D breast
SMILES,growth [1],growth [2],growth [3],growth [4],growth [5],growth [6],growth [7],growth [8],growth [9],growth [10]
CCN(CC)CCCNc1ccnc2cc3ccccc3cc12,74.2%,60.1%,84.7%,77.4%,72.4%,81.2%,74.5%,68.4%,71.1%,66%
CC1=C(C(=O)OCC2CCN(C(=O)OC(C)(C)C)CC2)[C@H](c2cccc(C#N)c2)C2=C(CC(C)(C)CC2=O)N1,41.5%,46.9%,75.9%,61.7%,84%,47.8%,58.3%,61.7%,50.6%,69.8%
COc1cc(/C=C/C(=O)N2c3ccccc3CC2C)c(OC)c2c1OCO2 (stereo not given),88.6%,96.9%,87.1%,96.6%,122%,105%,103%,96.2%,81.5%,77.2%
CCCCOCc1cc(CN2CCN(C)CC2)c(O)c2ncccc12,48.2%,27.1%,73%,31.1%,42.5%,80.8%,23.9%,79.3%,5.45% (active),67.3%
C1=CC2(C=C1)OC21CCC2(C=CC3(C2)OC3C2CCCCC2)CC1 (stereo not given),103%,107%,104%,103%,109%,107%,110%,103%,98.4%,104%
Cn1c(=O)n(C)c2cc(CNCCNc3ccnc4cc(Cl)ccc34)ccc21,34.1%,66.6%,76.7%,81.5%,86.2%,98.8%,89.3%,77.6%,80.3%,82.4%
CCC1=C[C@@H]2CN(C1)Cc1c([nH]c3ccccc13)[C@@](C(=O)OC)(c1cc3c(cc1OC)N(C)[C@H]1[C@@](O)(C(=O)OC)[C@H](OC(C)=O)[C@]4(CC)[C@@H]5C[C@@H]5CN5CC[C@]31[C@@H]54)C2,-20.3% (active),14.5%,44.6%,14.6%,-24% (active),1.74% (active),-25.8% (active),-5.73% (active),1.35% (active),72%
O=C(NN1C(=O)CSC1c1ccc(Cl)cc1)c1[nH]c2ccc(F)cc2c1-c1ccccc1 (stereo not given),25%,35.2%,72%,47.4%,87.2%,36.8%,47.9%,94.6%,43.3%,52.1%
CCC(C)(C)C(=O)O[C@H]1C[C@@H](C)C=C2C=C[C@H](C)[C@H](CC[C@@H]3CC=CC(=O)O3)[C@H]21,-16.7% (active),61.6%,142%,106%,115%,97.2%,51.2%,94.6%,90.6%,80.8%
CC[C@]1(O)C[C@@H]2CN(CCc3c([nH]c4ccccc34)[C@@](C(=O)OC)(c3cc4c(cc3OC)N(C)[C@H]3[C@@](O)(C(=O)OC)[C@H](OC(=O)CCCBr)[C@]5(CC)C=CCN6CC[C@]43[C@@H]65)C2)C1,6.27% (active),19.4%,24.9%,35.3%,30.8%,11.2%,-1.93% (active),8.92% (active),13.8%,74.2%
O=C1c2cc(I)ccc2Oc2cc([N+](=O)[O-])ccc2N1c1ccc(Cl)cc1F,87.4%,91%,90.5%,79.4%,96.1%,72.3%,100%,88.6%,89.7%,82.5%
O=c1c2cc(F)ccc2sc2c(NCCCNCCO)nc3ccc(Cl)cc3c12,36%,63.7%,79.5%,61%,87.7%,32%,68%,56.8%,85.8%,57.5%
O=C(NCCCN1CCC(N2CCCCC2)CC1)C1=Cc2cc(Br)ccc2OC1,30.3%,19%,77%,45.5%,86.4%,33.3%,48.6%,55.8%,38.9%,44.8%
COc1ccc(-c2nc(N3CCN(C(=O)C4CCCCC4)CC3)c3c4c(sc3n2)CCCC4)cc1,2.49% (active),-44.7% (active),35.6%,-85.4% (active),81%,33.7%,-38.3% (active),12.8%,84.2%,3.68% (active)
O=C(NC(=S)Nc1cccc(NC(=S)NC(=O)c2ccccc2)c1)c1ccccc1,80.9%,31.6%,116%,16.4%,44.1%,69.1%,65.1%,18.7%,60.1%,54.6%
O=C(CN1C(=O)/C(=C\c2ccc(Cl)cc2)SC1=S)Nc1ncc(Cc2ccc(Cl)cc2)s1,102%,101%,104%,105%,104%,103%,108%,98.9%,104%,105%
O=c1oc2ccc(Cl)cc2c(=O)n1-c1ccc(F)cc1F,-1.02% (active),11.4%,16.6%,18.5%,-7.81% (active),16.2%,6.16% (active),8.54% (active),7.29% (active),-10.7% (active)
O=S(=O)(c1ccc(NC(=S)NC23CC4CC(CC(C4)C2)C3)cc1)N1CCCCC1,-11.6% (active),82.9%,94.4%,86.4%,106%,94.3%,5.73% (active),88.8%,88.2%,90.5%
COc1ccc(Nc2cc(C)nc(NCc3ccccc3)n2)cc1,8.08% (active),24.1%,62%,46.7%,92.5%,37.5%,6.99% (active),60.5%,77.8%,63%
COc1ccc(/C=C2\NC(=O)NC2=O)cc1O,101%,98.5%,108%,98.8%,103%,107%,116%,109%,102%,100%
O=C(CCc1nnc2sc(COc3ccccc3)nn12)c1nc2ncccc2[nH]1,140%,98.9%,98.4%,100%,94.7%,87.2%,108%,79%,106%,92.7%
O=C(Nc1ncc(Cc2cccc(C(F)(F)F)c2)s1)C1COc2ccccc2O1 (stereo not given),76.9%,89.9%,87.4%,84.6%,100%,86.8%,90.6%,65.4%,87.3%,67.1%
CSc1nc2c(c(=O)[nH]1)N=C1c3ccccc3C(=O)C1C(c1ccc(F)cc1)N2 (stereo not given),68.4%,78.9%,93.6%,41.2%,79.4%,58.3%,21.7%,66.8%,57.5%,72.9%
COc1cc2c(cc1OC)C(=O)C(CC1CCN(C(=O)Nc3ccc(C)cc3)CC1)C2 (stereo not given),111%,106%,86.9%,89.8%,98.5%,96.1%,100%,82.1%,99.6%,89.1%
O=S1(=O)N(Cc2ccccc2)[C@@H](Cc2ccccc2)C2O[C@H]2[C@H](Cc2ccccc2)N1Cc1ccccc1 (stereo not given in full),27.9%,52.4%,93.5%,6.6% (active),47%,60.6%,62.8%,98.9%,40%,32.5%
O=c1oc2ccc(F)cc2c(=O)n1-c1ccc(Cl)cc1F,-23.1% (active),9.27% (active),17.6%,13.3%,-11.5% (active),18.9%,8.61% (active),-0.15% (active),2.98% (active),-19% (active)
O=C(Nc1ccc(Cl)cc1F)c1cc(F)ccc1O,-23% (active),9.44% (active),27.8%,11.2%,-4.5% (active),17.5%,9.51% (active),1.1% (active),7.19% (active),-8.15% (active)
